Many of the other results were omitted from the sample, so hits are more common in it than they were.
ROC1-CUL1 inh = blocks human RBX1-Cullin-1 di-ubiquitin formation; in vitro K48 di-Ub FRET, acceptor:donor ratio, 45 min; inhibition, % at 10 µM; 0.6% of 140,000 active; P62877+Q13616; AID 1347404; in the data active = inhibition above about 25%
Target sequence (P62877 whole entry, looked up): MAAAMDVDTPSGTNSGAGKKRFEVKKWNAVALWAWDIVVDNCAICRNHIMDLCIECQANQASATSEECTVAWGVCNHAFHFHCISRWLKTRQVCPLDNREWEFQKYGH
Target sequence (Q13616 whole entry, looked up): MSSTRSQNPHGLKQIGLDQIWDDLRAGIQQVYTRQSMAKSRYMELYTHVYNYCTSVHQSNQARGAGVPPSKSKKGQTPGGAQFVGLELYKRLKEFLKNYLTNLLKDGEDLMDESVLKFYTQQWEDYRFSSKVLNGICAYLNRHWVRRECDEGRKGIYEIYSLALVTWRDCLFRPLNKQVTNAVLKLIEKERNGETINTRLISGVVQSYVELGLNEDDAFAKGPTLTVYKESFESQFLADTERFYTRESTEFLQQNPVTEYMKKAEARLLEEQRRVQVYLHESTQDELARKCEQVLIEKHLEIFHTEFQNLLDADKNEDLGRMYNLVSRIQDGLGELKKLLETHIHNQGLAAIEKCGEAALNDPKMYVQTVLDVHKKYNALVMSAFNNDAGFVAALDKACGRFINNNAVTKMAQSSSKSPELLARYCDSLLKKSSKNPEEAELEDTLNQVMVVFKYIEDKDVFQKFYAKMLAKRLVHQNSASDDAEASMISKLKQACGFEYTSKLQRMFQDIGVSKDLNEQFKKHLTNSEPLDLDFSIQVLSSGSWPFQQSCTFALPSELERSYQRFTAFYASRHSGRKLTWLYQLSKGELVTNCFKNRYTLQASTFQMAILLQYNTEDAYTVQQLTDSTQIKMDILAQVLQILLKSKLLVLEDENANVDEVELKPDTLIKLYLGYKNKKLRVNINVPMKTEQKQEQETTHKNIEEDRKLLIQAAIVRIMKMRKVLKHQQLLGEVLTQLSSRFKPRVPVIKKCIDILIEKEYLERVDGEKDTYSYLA
Starred values were filed as active, the others as inactive.

SMILES | ROC1-CUL1 inh
CC(C(=O)O)N1C(=O)/C(=C\c2ccco2)SC1=S (stereo unspecified) | 52.7*
CCC1CCc2c(sc(NC(=O)c3ccc(-c4ccccc4)cc3)c2C(=O)OC)C1 (stereo unspecified) | 3.2
Cc1cccc2oc3ccccc3c(=O)c12 | 0.0
O=C(COc1ccc(C2CCCCC2)cc1)Nc1ccccc1F | 9.1
COc1ccccc1-c1cc(-c2ccc(C)cc2)nc2sc(C(=O)Nc3c(C)cc(C)cc3C)c(N)c12 | 4.3
O=C1NN(c2ccc(Cl)cc2)C(=O)/C1=C/c1ccc(O)cc1 | 2.0
CC(C)C1=NN2C(=N)/C(=C/c3ccc(Cl)cc3)C(=O)N=C2S1 | 1.0
CC(C)Cc1ccc(-c2[nH]nc3c2C(c2ccccc2OC(=O)N2CCOCC2)C(C#N)C(=N)O3)cc1 (stereo unspecified) | -2.2
FC(F)(F)CCCN1CCC(C2CCN(Cc3cccnc3)CC2)C1 (stereo unspecified) | 6.2
O=C1NC(=S)NC(=O)C1=Cc1ccc(OCc2ccc(Cl)cc2)cc1 | 4.9
COc1ccc(C(C2C(=O)Oc3ccc(C)cc3C2=O)C2C(=O)Oc3ccc(C)cc3C2=O)cc1 (stereo unspecified) | 69.2*
Cc1nc(SCCN2CCOCC2)cc(-c2ccccc2)n1 | -3.1
CCOC(=O)C1=C(C)N=c2s/c(=C/c3ccsc3)c(=O)n2C1c1ccc(OC)cc1 (stereo unspecified) | 2.4
CCOc1cc(/C=C2\C(=O)NN(c3ccccc3)C2=O)cc(Br)c1OCCCOc1cccc(C)c1 | 34.6*
Cc1cccc(NC(=O)c2nnn(-c3ccc(C)c(C)c3)c2C)c1 | -3.2
CCCc1nnc2sc(/C=C/c3ccccc3)nn12 | -1.3
C=CCN1C(=O)NC(=O)/C(=C\c2cc(Br)ccc2OCc2ccc(Cl)cc2Cl)C1=O | 101.0*
Cn1cc(C(c2cccs2)c2cn(C)c3ccccc23)c2ccccc21 | 3.3
COc1ccc(N=NC2Sc3nc(C)cc(C)c3C2=O)cc1 (stereo unspecified) | 5.0
CC1=NN(c2ccccc2)C(=O)C1N=Nc1cc(Cl)ccc1C(F)(F)F (stereo unspecified) | -6.7
CC(C)Cn1cc(C(=O)NCC2(c3ccccc3)CCCCC2)c(=O)c(C(=O)N2CCCCCC2)c1 | 0.1
O=C1C=CC(Br)=CC(C(=O)/C=C/c2ccc(Cl)cc2)C1=O (stereo unspecified) | 0.7
C/C=C/Cn1c(=O)c2c(nc3oc(C(C)(C)C)cn32)n(C)c1=O | 3.4
CCCNS(=O)(=O)c1cccc2c(N)cccc12 | 57.5*
CCOc1cc(/C=C2\C(=O)NN(c3ccccc3)C2=O)cc(Br)c1OCc1cccc(C)c1 | 2.1
SMILES | ROC1-CUL1 inh
N#CC1=c2s/c(=C\c3ccc(-c4ccccc4)o3)c(=O)n2C(=N)C(C#N)C1c1ccc(-c2ccccc2)o1 (stereo unspecified) | 55.8*
Cc1cccc(N2CCN(CCOc3ccc4c(C)cc(=O)oc4c3)CC2)c1 | -7.2
O=C(O)COc1ccc(Br)cc1/C=C1/SC(=O)N(CC(=O)N2CCCC2)C1=O | -9.0
NC1=NC(SCC(=O)NC2CCCC2)=NC(=O)C1c1ccccc1 (stereo unspecified) | -2.7
CCOC(=O)Cn1cc(/C=c2\sc3n(c2=O)C(c2ccc(SC)cc2)C(C(=O)OCC)=C(c2ccccc2)N=3)c2ccccc21 (stereo unspecified) | -11.1
O=C1/C(=C/c2ccco2)SC(=S)N1c1ccccc1Br | -4.1
CCC(C)NC(=O)N1CCc2c(cnc(C)c2-c2noc(-c3cscn3)n2)C1 (stereo unspecified) | -4.0
O=C1NC(=S)S/C1=C/c1ccc(N2N=C(c3ccccc3)CC2c2ccccc2)cc1 (stereo unspecified) | 80.8*
COc1cc(/C=C2/C(=O)NN(c3ccccc3)C2=O)cc(OC)c1O | 9.6
Cn1cnc([N+](=O)[O-])c1C(=O)N1CCOCC1 | -2.0
CCOc1cc(/C=C2/C(=N)N3C=C(C)SC3=NC2=O)cc(Br)c1OC(=O)c1cccc(OC)c1 | 15.3
CCOc1ccccc1-c1nc(CN2CCCCC2COC)c(C)o1 (stereo unspecified) | 4.9
C/C(=N\NC(=O)C(C)Sc1ccccc1)c1ccc(NC(=O)c2ccccc2)cc1 (stereo unspecified) | -6.1
Cc1c(Cl)cccc1N1C(=O)/C(=C/c2cccn2-c2cccc(C(=O)O)c2)C(=O)NC1=S | 100.5*
COc1nc(Cl)cn(-c2ccc(C)cc2)c1=O | 3.4
Oc1ccc(NCc2ccc(Cl)cc2)cc1 | 93.6*
CCN(CC1CCCN(CCc2cccc(OC)c2)C1)C(=O)CCSC (stereo unspecified) | -1.4
CN(C)C(=O)c1ccccc1SC1CCc2ccccc2C1 (stereo unspecified) | 13.6
COc1cccc(C(=O)N=C2Cc3cc(OC)ccc3OC2=O)c1 | -3.5
O=c1c(Cl)nc(Cl)cn1-c1ccc(Cl)c(Cl)c1 | 32.4*
O=S(=O)(Cc1ccc(Cl)cc1Cl)NCC1CCCO1 (stereo unspecified) | 11.5
Cc1cc(C)c(C2SCCS2)c(C)c1 | 2.0
CCOC(=O)COc1c(Cl)cc(/C=C2/SC(=O)N(C(C)CC)C2=O)cc1OC (stereo unspecified) | -2.7
Cn1c(Oc2ccccc2N=Cc2ccc(Cl)cc2Cl)cc(=O)n(C)c1=O | 6.6
CSc1cccc(CNC(=O)CCc2nnc(-c3ccc4c(c3)OCO4)o2)c1 | -3.5
SMILES | ROC1-CUL1 inh
Cc1[nH]n(-c2ccccc2)c(=O)c1/C=N\NC(=O)C1COc2cc3ccccc3cc2O1 (stereo unspecified) | 2.4
CC(=O)N1CCC(NC2CCCN(Cc3ccc(Cl)cc3)C2)CC1 (stereo unspecified) | 8.6
Cc1ccc(C)c(/C=C2\C(=O)ON=C2c2ccccc2)c1 | -1.4
CCN1CCN(c2ccc(C(=O)NCCCc3ccccn3)cn2)CC1 | -5.3
Cc1nc(NCCc2cn3ccccc3n2)cc(C2CCNCC2)n1 | 0.5
CC(=O)Nc1nnc(SCc2ccccc2Cl)s1 | 3.4
Cc1[nH][nH]c(=O)c1C(c1c(C)[nH][nH]c1=O)c1cn(C)c2ccccc12 | 26.4*
O=C(O)CCNc1c2ccccc2nc2ccccc12 | 3.7
CCOc1cc(C=C2C(=O)NC(=S)NC2=O)cc(Br)c1OCc1ccc(C(=O)O)cc1 | 4.1
FC(F)(F)c1cccnc1Sc1ccccn1 | -2.8
CCOc1ccc(Cc2c(C)nc(N)[nH]c2=O)cc1 | -0.7
C=CCSc1nc2ccccc2c(=O)[nH]1 | 2.5
COc1ccc(/C=N/OC(=O)c2ccccc2)cc1 | 4.4
COc1cc(/C=C2\C(=O)NN(c3ccccc3)C2=O)ccc1OCCCOc1ccccc1 | 5.0
CN(Cc1ccon1)C(=O)Cn1ncc(N2CCCC2)cc1=O | -1.6
O=C(/C=C/c1ccc(Cl)cc1)N1CC[C@@H](N2CCC(O)CC2)[C@H](O)C1 | -9.4
CCOC(=O)C#CCN1C(=O)c2ccccc2C1=O | 40.4*
CCOc1cc(/C=C2\C(=O)NN(c3ccc(I)cc3)C2=O)ccc1O | 0.0
CCSc1nnc(NC(=O)c2cc(-c3ccc(C)o3)nc3ccccc23)s1 | 80.5*
COc1cccc(-c2noc3c2CN(C(=O)C2=C(C)OCCO2)CC3)c1 | 10.3
O=C1C(=O)N(c2ccccn2)C(c2ccccc2Cl)C1C(=O)c1ccccc1 (stereo unspecified) | 28.9*
CCCOC(=O)c1cccc(-c2ccc(/C=C3\C(=O)N(c4ccc(S(N)(=O)=O)cc4)N=C3C(F)(F)F)o2)c1 | 4.6
COc1cc(CN2CCOC(Cc3ccccc3)C2)cc(OC)c1OC (stereo unspecified) | -1.1

High-throughput results from PubChem.
